Screens deposited in PubChem BioAssay by National Center for Advancing Translational Sciences (NCATS).
Compounds with a hit are over-represented: about 3.2% of the library has one in this group of screens.
PMP22 txn prim: modulates PMP22 transcription in S16 Schwann cells; S16 Pmp22-F2sN Schwann cells, FLuc/NLuc coincidence luminescence, 24 h; Potency, µM (series often up to 57.5 µM), hits mostly inhibitors; actives 2% (n = 43,000); AID 1508649; active = clear falling dose curves in both reporters; inconclusive = both reporters move, but less clearly or upward; inactive = either reporter flat; the % is the NLuc reporter signal
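Transcriptional readout in edited S16(c9) cells: two luciferases reported from the Pmp22 locus, measured in turn after 24 h compound incubation.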
mTORC1 inh: inhibitors of mTORC1 signaling in Tsc2-/- p53-/- MEF cells; Tsc2-/- p53-/- MEF, phospho-rpS6 immunofluorescence/PI, 24 h; Potency, µM (doses to about 38.3 µM), actives largely listed as inhibitors; actives 0.78% (n = 44,000); AID 493208; note: nearly all actives have a fitted effect of over 50% in size
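Readout is phospho-S6 Alexa 488 signal normalized to PI per well, reported as % active cells with thresholds set from rapamycin (7.5 nM) and DMSO controls. Cells: Tsc2-/-, p53-/- MEFs, 24 hrs compound at 37 C; PI cell number serves as viability.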
p53null 32C kill: p53 null cell cytotoxicity, permissive temperature; H1299-neo p53 null cells, ATP luminescence, 24 h, 32C; Potency, µM (top dose mostly 46.1 µM), actives largely listed as cytotoxic; actives 0.62% (n = 55,000); AID 903; note: nearly all actives have a fitted effect of over 55% in size
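H1299-neo (p53 null) cells, 600/well, treated 24 h at 32C with compound up to 46 uM; ATPlite luminescence viability, normalized to DMSO and 100 uM tamoxifen; AC50 by Hill fit.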
p53null 39C tox: selectivity test: cytotoxicity in p53 null cells, nonpermissive temperature; H1299 p53-null (neo) cells, 39C, ATPlite viability, 24 h; Potency, µM (doses to about 46.1 µM), actives largely listed as cytotoxic; actives 0.97% (n = 55,000); note: nearly all actives have a fitted effect of over 50% in size
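ATP-luminescence viability readout (ATPlite, 20 min RT) after 24 hr compound treatment at 39C of H1299-neo or H1299-p53A138V cells; titration up to 46 uM; normalized to DMSO and 100 uM tamoxifen; Hill-fit AC50.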
S16 F2sN tox: toxic to S16 Pmp22-F2sN Schwann cells; S16 Pmp22-F2sN Schwann cells (luciferase reporters placed in the Pmp22 gene) viability, CellTiter-Glo, 24 h; Potency, µM (titrated, usually from 57.5 µM), actives largely listed as cytotoxic; actives 0.48% (n = 43,000); note: nearly all actives have a fitted effect of over 65% in size
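Rat S16 Schwann reporter line, 24 h treatment with library compounds delivered at 23 nL per well. Cell viability by CellTiter-Glo luminescence.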
NLuc saturating: counter-screen for PMP22 expression modulators: NanoLuc inhibition, saturating substrate; actives 4% (n = 690); Secreted NLuc enzyme (filtered S16 cell medium), Nano-Glo luminescence; AID 1508638; Potency, µM (titrated, usually from 57.5 µM), usual class: inhibitors; shares compounds with PMP22 txn prim
NLuc Km counter: inhibits NanoLuc under Km conditions, PMP22 counter-screen | actives 5% (n = 690) | secreted NLuc enzyme, coelenterazine luminescence, Km conditions | Potency, µM (doses to about 57.5 µM), usual class: inhibitors | AID 1508639 | shares compounds with PMP22 txn prim
FLuc counter: firefly luciferase enzyme inhibition artifact for PMP22 screen; purified P. pyralis FLuc, luminescence, 10 min; Potency, µM (highest dose often 57.5 µM), most hits filed as inhibitors; shares compounds with PMP22 txn prim; 690 tested, under 10 active
Target sequence (P08659 whole entry, looked up): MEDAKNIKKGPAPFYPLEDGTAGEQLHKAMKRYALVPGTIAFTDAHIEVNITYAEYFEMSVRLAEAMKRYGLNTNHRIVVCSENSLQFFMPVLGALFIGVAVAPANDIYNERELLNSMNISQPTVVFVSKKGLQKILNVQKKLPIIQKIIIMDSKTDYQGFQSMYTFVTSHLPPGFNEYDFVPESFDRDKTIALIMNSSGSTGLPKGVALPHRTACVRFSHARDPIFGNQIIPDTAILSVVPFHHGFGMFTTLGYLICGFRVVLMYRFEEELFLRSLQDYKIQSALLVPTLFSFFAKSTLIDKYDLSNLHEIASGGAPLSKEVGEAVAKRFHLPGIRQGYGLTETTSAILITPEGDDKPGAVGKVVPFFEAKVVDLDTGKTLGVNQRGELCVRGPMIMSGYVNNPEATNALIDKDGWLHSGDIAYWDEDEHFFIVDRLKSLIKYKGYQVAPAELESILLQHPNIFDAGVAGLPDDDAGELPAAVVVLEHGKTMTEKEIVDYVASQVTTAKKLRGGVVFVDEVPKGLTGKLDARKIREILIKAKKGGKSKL
S16 viab conf: S16 Schwann cell cytotoxicity, confirmatory | shares compounds with PMP22 txn prim | S16 Schwann cells viability, CellTiter-Glo ATP luminescence, 24 h | Potency, µM (doses to about 57.5 µM), actives largely listed as cytotoxic | actives 7% (n = 690)
PMP22 txn cnf: confirmation of modulators of PMP22 gene transcription in S16 cells | shares compounds with PMP22 txn prim | S16 Schwann cells Pmp22-F2sN, dual luciferase, 24 h | Potency, µM (series often up to 57.5 µM), most hits filed as inhibitors | actives 22% (n = 690) | AID 1508646; active = clear falling dose curves in both reporters; inconclusive = both reporters move, but less clearly or upward; inactive = either reporter flat; the % is the FLuc reporter signal
Large screens that a line does not name were inactive (follow-up assays come after a bar, where shown). Unless noted, calls come from the whole dose curve; as a rule, active = well fitted curve in the direction sought with a large enough effect; inconclusive = small, poorly fitted or top-dose-only effect, or another doubt; inactive = no such curve, though single readings can be large; an effect the other way counts as inactive or inconclusive.

CCOc1ccc(C(=O)Nc2cccc(C(=O)OCc3cc(=O)n4nc(C5CC5)sc4n3)c2)cc1	PMP22 txn prim inconclusive, p53null 39C tox inconclusive
CCOC(=O)C1=C(CN2CCN(c3ccc(C)cc3C)CC2)NC(=O)NC1c1ccc(OC)cc1 (stereo unspecified)	PMP22 txn prim inconclusive, mTORC1 inh inconclusive, S16 F2sN tox inconclusive
Cc1ccc(Cl)cc1Nc1nn2c(=O)c3ccc(C(=O)NCc4cccs4)cc3nc2s1	PMP22 txn prim 8.4µM, p53null 32C kill inconclusive, S16 F2sN tox 25µM | NLuc saturating inactive | NLuc Km counter inactive | FLuc counter inactive | S16 viab conf 27µM | PMP22 txn cnf inconclusive
CCOC(=O)c1cnc2c(ccc3ccccc32)c1Nc1ccc(N(C)C)cc1	PMP22 txn prim inconclusive, mTORC1 inh inconclusive
Cc1ccc2oc(-c3ccc(Cl)cc3)c(O)c(=O)c2c1	PMP22 txn prim inconclusive, mTORC1 inh 9.3µM, p53null 39C tox inconclusive, S16 F2sN tox inconclusive
CC(=O)c1cccc(NC(=O)c2cc3c(s2)-c2c(C)cccc2OC3)c1	PMP22 txn prim inconclusive, p53null 32C kill 10µM, p53null 39C tox inconclusive, S16 F2sN tox inconclusive
CCOc1ccc(NC(=O)CSc2oc(-c3ccccc3)nc2S(=O)(=O)c2ccc(Cl)cc2)cc1	PMP22 txn prim 10µM, mTORC1 inh inconclusive, p53null 32C kill inconclusive, p53null 39C tox 10µM | NLuc saturating inconclusive | NLuc Km counter inconclusive | FLuc counter inactive | S16 viab conf inconclusive | PMP22 txn cnf 19µM
Cc1ccc(Cn2c(=O)n(CCCCC(=O)NCc3ccccc3Cl)c(=O)c3ccccc32)cc1	PMP22 txn prim inconclusive, mTORC1 inh inconclusive
CCCOc1ccc(C2SCC(=O)Nc3c2c(C)nn3-c2cccc(C)c2)cc1OC (stereo unspecified)	PMP22 txn prim inconclusive, p53null 39C tox 25µM
CCOc1ccc(-c2cc(C(=O)N3CCN(c4cccc(C(F)(F)F)c4)CC3)c3ccccc3n2)cc1	mTORC1 inh inconclusive, S16 F2sN tox inconclusive
CCCCOc1ccc(CN2C(=O)C(=O)c3cc(C)ccc32)cc1OC	PMP22 txn prim 8.8µM, mTORC1 inh inconclusive, p53null 39C tox 20µM, S16 F2sN tox inconclusive | NLuc saturating inactive | NLuc Km counter inactive | FLuc counter inactive | S16 viab conf inactive | PMP22 txn cnf inconclusive
COC(=O)C[C@]1(C(=O)OC)CN(C#N)N(c2ccc(Cl)cc2)C12c1ccccc1-c1ccccc12	p53null 32C kill inconclusive (no result: PMP22 txn prim, mTORC1 inh, S16 F2sN tox)
CC(=O)c1cccc(NC(=O)c2cccn(Cc3cccc(C)c3)c2=O)c1	PMP22 txn prim inconclusive
Cc1c(CCNS(=O)(=O)c2ccccc2)sc2nc(-c3ccc(Cl)cc3)nn12	PMP22 txn prim inconclusive, p53null 39C tox inconclusive, S16 F2sN tox inconclusive
O=C(Nc1cc2c(cc1C(=O)c1ccc(Br)cc1)OCCO2)c1ccc(Cl)cc1	PMP22 txn prim inconclusive
Cc1ccc(-n2c(/C=C\c3ccc(F)c(F)c3)nc3ccccc3c2=O)c(C)c1	PMP22 txn prim 8.9µM, S16 F2sN tox inconclusive | NLuc saturating inactive | NLuc Km counter inactive | FLuc counter inactive | S16 viab conf inactive | PMP22 txn cnf inconclusive
COc1cc(OC)c(NS(=O)(=O)c2cc(-c3cnc(C4CC4)o3)ccc2C)cc1Cl	PMP22 txn prim inconclusive, S16 F2sN tox inconclusive
CC(C)(C)c1ccc(C(=O)Nc2ccc3nc(SCC(=O)N4CCCC4)sc3c2)cc1	PMP22 txn prim inconclusive, p53null 32C kill 20µM, p53null 39C tox inconclusive, S16 F2sN tox inconclusive
COc1ccc(-c2cc(=O)c3cc(OCC(=O)OC(C)C)ccc3o2)cc1	p53null 32C kill 3.2µM, p53null 39C tox 5µM
COC(=O)[C@@H]1[C@@H](C(=O)OC)C2(c3ccccc3-c3ccccc32)N(c2ccc(Cl)cc2)N1C#N	p53null 32C kill 22µM, p53null 39C tox inconclusive (no result: PMP22 txn prim, mTORC1 inh, S16 F2sN tox)
O=C(NCCc1ccc(Cl)cc1)C(=O)NCC(c1cccs1)S(=O)(=O)c1cccs1 (stereo unspecified)	mTORC1 inh inconclusive, p53null 39C tox inconclusive
O=C(NCc1ccccc1)N1CCc2c(sc3c2CCCC3)C1c1ccccc1 (stereo unspecified)	PMP22 txn prim 7.8µM, p53null 39C tox inconclusive, S16 F2sN tox inconclusive
COc1ccc(Cl)cc1S(=O)(=O)Nc1cccc(-c2ccc(N3CCCC3)nn2)c1	p53null 39C tox inconclusive (no result: PMP22 txn prim, S16 F2sN tox)
CCOc1ccc(S(=O)(=O)NCCc2sc3nc(-c4ccc(C)cc4)nn3c2C)cc1	PMP22 txn prim inconclusive, S16 F2sN tox 20µM
Cc1ccc(C(=O)Nc2ccccc2)cc1S(=O)(=O)N1CCCC1	p53null 32C kill inconclusive
CCOc1ccc(NC(=O)c2cc3c(C)nn(-c4ccccc4)c3s2)cc1	PMP22 txn prim inconclusive, mTORC1 inh 18µM, p53null 32C kill inconclusive, p53null 39C tox inconclusive
Cc1oc(-c2ccc(Cl)cc2)nc1CN1CCC(C(=O)NCCCN2CCN(c3cccc(Cl)c3)CC2)CC1	PMP22 txn prim 13µM, mTORC1 inh inconclusive, p53null 39C tox 25µM, S16 F2sN tox inconclusive | NLuc saturating inconclusive | NLuc Km counter inconclusive | FLuc counter inactive | S16 viab conf 17µM | PMP22 txn cnf 10µM
Cc1ccc(Cl)cc1NC(=O)NCc1cccn1Cc1ccc(F)cc1	PMP22 txn prim inconclusive, p53null 39C tox inconclusive
